Test [1] concerns the target human RAR-related Orphan Receptor gamma (RORg), RORC (gene 6097) (UniProt P51449). The test can be described thus: ATG_RORg_TRANS: Attagene TRANS-FACTORIAL HepG2 Assay for human RAR-related Orphan Receptor gamma (RORg) (AID 2283011; active means hit-call score of the fitted dose curve at least 0.9, where 1 is the maximum). The method in brief: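 First, HepG2 liver cells were transfected with GAL4-UAS-driven reporter constructs and the RORg-Gal4 fusion. Next, they were treated with chemical for 24 h. Finally, reporter mRNA was quantified by RT-PCR and capillary electrophoresis, with upward activity fitted against DMSO.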

The target of test [2] is human Thyroid Receptor alpha (THRa1), THRA (gene 7067) (UniProt P10827). The test can be described thus: ATG_THRa1_TRANS: Attagene TRANS-FACTORIAL HepG2 Assay for human Thyroid Receptor alpha (THRa1) (AID 2283014; active means hit-call score of the fitted dose curve at least 0.9, where 1 is the maximum). The method in brief: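 Reporter transcript induction, read by capillary electrophoresis of 6-FAM-labelled RT-PCR products, reflects activity of a transfected THRa1-Gal4 fusion in HepG2 liver cells. Cells were dosed for 24 h; activity was fitted in the positive direction against DMSO.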
human Thyroid Receptor alpha (THRa1), THRA (gene 7067), sequence (P10827 whole entry, looked up, the tested form may be a part): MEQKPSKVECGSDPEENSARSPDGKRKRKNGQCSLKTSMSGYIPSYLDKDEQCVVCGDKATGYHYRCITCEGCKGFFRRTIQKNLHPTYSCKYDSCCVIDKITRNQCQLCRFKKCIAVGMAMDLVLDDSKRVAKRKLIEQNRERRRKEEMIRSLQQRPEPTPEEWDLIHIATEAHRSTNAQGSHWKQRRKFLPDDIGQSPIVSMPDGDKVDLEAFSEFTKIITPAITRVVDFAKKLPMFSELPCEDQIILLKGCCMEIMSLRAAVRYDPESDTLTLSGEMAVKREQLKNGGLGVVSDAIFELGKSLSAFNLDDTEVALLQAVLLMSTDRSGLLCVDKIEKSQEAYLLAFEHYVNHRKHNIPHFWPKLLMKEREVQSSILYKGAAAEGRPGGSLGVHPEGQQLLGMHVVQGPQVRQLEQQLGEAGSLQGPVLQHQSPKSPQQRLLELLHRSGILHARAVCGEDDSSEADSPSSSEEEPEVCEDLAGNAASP

Read-out in test [3]: Interleukin-1 alpha (IL1a), IL1A (gene 3552)
The test can be described thus: BSK_BE3C_IL1a: BioMAP Diversity Plus: BE3C Assay for Interleukin-1 alpha (IL1a) Biomarker Activity (AID 2283016). As to conditions: primary human bronchial epithelial cells; actives raise or lower the signal. The method in brief:
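Human primary bronchial epithelial cells (BE3C system) were dosed with compound and IL-1a measured by ELISA 24 h later. Activity was fitted bidirectionally against DMSO baseline; cytotoxicity was tracked in parallel cultures by SRB total-protein staining.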

Read-out in test [4]: Monocyte Chemoattractant Protein-1 (MCP1), CCL2 (gene 6347)
The test can be described thus: BSK_3C_MCP1: BioMAP Diversity Plus: 3C Assay for Monocyte Chemoattractant Protein-1 (MCP1) Biomarker Activity (AID 2283017). Conditions: primary human endothelial cells (HUVEC); actives raise or lower the signal. In short, it runs like this:
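ELISA read-out of MCP-1 from human umbilical vein endothelial cell cultures harvested 24 h post-dosing. Gain or loss of signal was fitted relative to DMSO.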

Read-out in test [5]: Monocyte Chemoattractant Protein-1 (MCP1), CCL2 (gene 6347)
The test can be described thus: BSK_4H_MCP1: BioMAP Diversity Plus: 4H Assay for Monocyte Chemoattractant Protein-1 (MCP1) Biomarker Activity (AID 2283018). Conditions: primary human endothelial cells (HUVEC); actives raise or lower the signal. The method in brief: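 Human umbilical vein endothelial cells (4H system) dosed with chemical; MCP-1 measured by ELISA 24 h after dosing. Bidirectional curve fitting against DMSO negative control as baseline; parallel SRB total-protein staining tracks overt cytotoxicity.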

Read-out in test [6]: Human Leukocyte Antigen - DR isotype (HLADR), HLA-DRA (gene 3122)
Briefly: BSK_3C_HLADR: BioMAP Diversity Plus: 3C Assay for Human Leukocyte Antigen - DR isotype (HLADR) Biomarker Activity (AID 2283019). As to conditions: primary human endothelial cells (HUVEC); actives raise or lower the signal. The method in brief: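 ELISA readout of surface HLA-DR on human umbilical vein endothelium, taken 24 h after chemical treatment. Gain- and loss-of-signal were both fitted relative to DMSO.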

Read-out in test [7]: Interleukin-8 (IL8), CXCL8 (gene 3576)
Briefly: BSK_3C_IL8: BioMAP Diversity Plus: 3C Assay for Interleukin-8 (IL8) Biomarker Activity (AID 2283020). Conditions: primary human endothelial cells (HUVEC); actives raise or lower the signal. The method in brief: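 Primary human umbilical vein endothelial cells (3C system) were exposed to test chemical for 24 h, then IL-8 was quantified by ELISA. Responses were fitted bidirectionally against DMSO vehicle as baseline.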

Read-out in test [8]: Monokine induced gamma interferon (MIG), CXCL9 (gene 4283)
The test can be described thus: BSK_3C_MIG: BioMAP Diversity Plus: 3C Assay for Monokine induced gamma interferon (MIG) Biomarker Activity (AID 2283021). As to conditions: primary human endothelial cells (HUVEC); actives raise or lower the signal. The method in brief: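 Primary human umbilical vein endothelial cells in the 3C system were exposed to chemical for 24 h, after which MIG was quantified by ELISA. Activity was fitted bidirectionally against DMSO as negative control and baseline.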

Test [9] is described as follows: BSK_3C_SRB: Viability Assessment in the BioMAP Diversity Plus: 3C Assay (AID 2283023).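 Further: fitted both ways against DMSO so a hit may be signal rise or drop.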 Conditions: primary human endothelial cells (HUVEC). The method in brief: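 Absorbance at 560 nm of sulforhodamine B-stained (0.1%) total protein served as a cytotoxicity readout in human umbilical vein endothelial cells, 24 h after chemical treatment. Signal was fitted bidirectionally relative to DMSO.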

Read-out in test [10]: Matrix Metallopeptidase 1 (MMP1), MMP1 (gene 4312)
The test can be described thus: BSK_BE3C_MMP1: BioMAP Diversity Plus: BE3C Assay for Matrix Metallopeptidase 1 (MMP1) Biomarker Activity (AID 2283024). Conditions: primary human bronchial epithelial cells; actives raise or lower the signal. In short, it runs like this: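 Primary human bronchial epithelial cells were dosed with test chemicals, and MMP1 levels were measured by ELISA 24 h later. Data were fitted bidirectionally against DMSO as the negative control and activity baseline.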

A short description of test [11]: BSK_3C_Vis: BioMAP Diversity Plus: 3C Assay for Morphology Visualization (AID 2283025).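 Further: fitted both ways so gain or loss versus DMSO counts.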 As to conditions: primary human endothelial cells (HUVEC). The method in brief: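 Human umbilical vein endothelial cells in the 3C system were imaged by light microscopy 24 h after chemical dosing to record cell morphology. Activity was fitted bidirectionally against DMSO as negative control and baseline; the endpoint serves as a background control.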

Read-out in test [12]: Pselectin, SELP (gene 6403)
The test can be described thus: BSK_4H_Pselectin: BioMAP Diversity Plus: 4H Assay for Pselectin Biomarker Activity (AID 2283026). Conditions: primary human endothelial cells (HUVEC); actives raise or lower the signal. The method in brief: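 Primary human umbilical vein endothelial cells were exposed to test chemical for 24 h, then cell-surface P-selectin was quantified by ELISA. Activity was fitted bidirectionally against DMSO as negative control and baseline.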

Test [13] is described as follows: BSK_4H_SRB: Viability Assessment in the BioMAP Diversity Plus: 4H Assay (AID 2283027).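 Further: cells exposed to compound for 24 h before staining.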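 On AC50: curves fitted both ways versus DMSO so AC50 may be loss or gain.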 As to conditions: primary human endothelial cells (HUVEC). The method in brief:
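Human umbilical vein endothelial cells were dosed with chemical and, after 24 h, fixed with 10% TCA, stained with 0.1% sulforhodamine B, and read at 560 nm to give total protein as a cytotoxicity measure. Bidirectional fitting relative to DMSO control.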

A short description of test [14]: BSK_BE3C_SRB: Viability Assessment in the BioMAP Diversity Plus: BE3C Assay (AID 2283028). Conditions: primary human bronchial epithelial cells. The method in brief: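 Cells (human bronchial epithelial, primary) are treated with chemicals, and after 24 h the parallel cultures are fixed in 10% TCA. These are then stained with 0.1% SRB and read at 560 nm. Gain or loss of signal is fitted relative to DMSO.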

Read-out in test [15]: Thrombomodulin, THBD (gene 7056)
Briefly: BSK_3C_Thrombomodulin: BioMAP Diversity Plus: 3C Assay for Thrombomodulin Biomarker Activity (AID 2283029). Conditions: primary human endothelial cells (HUVEC); actives raise or lower the signal. The method in brief: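 Primary human umbilical vein endothelial cells (3C system) were exposed to chemical for 24 h, then thrombomodulin levels were measured by ELISA. Activity was fitted bidirectionally against the DMSO negative control as baseline.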

The target in test [16] is Retinoic acid receptor RXR-alpha (Homo sapiens) (UniProt P19793). The test can be described thus: ATG_RXRa_TRANS: Attagene TRANS-FACTORIAL HepG2 Assay for human Retinoid X Receptor alpha (RXRa) (AID 2283012; active means hit-call score of the fitted dose curve at least 0.9, where 1 is the maximum). The method in brief:
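HepG2 cells transiently transfected with multiplexed GAL4-UAS reporter units and chimeric NR-GAL4 fusions, dosed 24 h. Reporter mRNA measured by RT-PCR, FAM labelling, HpaI digestion and capillary electrophoresis; gain-of-signal fitted relative to DMSO baseline.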

Test [17] deals with human Retinoid X Receptor beta (RXRb), RXRB (gene 6257) (UniProt P28702). Briefly: ATG_RXRb_TRANS: Attagene TRANS-FACTORIAL HepG2 Assay for human Retinoid X Receptor beta (RXRb) (AID 2283013; active means hit-call score of the fitted dose curve at least 0.9, where 1 is the maximum). The method in brief: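 HepG2 cells transiently transfected with multiplexed reporter units driven by GAL4-UAS and exogenous chimeric NR-Gal4 proteins; treated 24 h. Reporter mRNA measured by RT-PCR, 6-FAM labelling and capillary electrophoresis; gain-of-signal fitted versus DMSO baseline.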
human Retinoid X Receptor beta (RXRb), RXRB (gene 6257), sequence (P28702 whole entry, looked up, the tested form may be a part): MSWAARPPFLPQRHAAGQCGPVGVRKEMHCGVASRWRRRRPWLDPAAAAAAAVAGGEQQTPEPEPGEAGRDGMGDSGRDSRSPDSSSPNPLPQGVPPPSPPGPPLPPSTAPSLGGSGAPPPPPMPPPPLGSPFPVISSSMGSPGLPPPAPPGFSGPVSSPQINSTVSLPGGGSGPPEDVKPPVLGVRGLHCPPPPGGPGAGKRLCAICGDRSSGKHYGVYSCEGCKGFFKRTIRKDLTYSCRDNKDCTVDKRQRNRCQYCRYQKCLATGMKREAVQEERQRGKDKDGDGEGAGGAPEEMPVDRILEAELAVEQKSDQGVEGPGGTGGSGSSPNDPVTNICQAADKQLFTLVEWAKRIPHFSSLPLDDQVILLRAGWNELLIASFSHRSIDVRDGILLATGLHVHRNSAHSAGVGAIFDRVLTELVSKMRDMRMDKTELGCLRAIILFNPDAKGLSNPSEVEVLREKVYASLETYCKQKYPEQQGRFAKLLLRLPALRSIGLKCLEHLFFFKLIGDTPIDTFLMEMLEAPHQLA

Read-out in test [18]: E-selectin (Homo sapiens) (UniProt P16581)
The test can be described thus: BSK_3C_Eselectin: BioMAP Diversity Plus: 3C Assay for Eselectin Biomarker Activity (AID 2283015).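 Further: cell surface E-selectin protein quantified by ELISA 24 h after dosing.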 Conditions: primary human endothelial cells (HUVEC); actives raise or lower the signal. In short, it runs like this: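 ELISA read-out of E-selectin on endothelial monolayers after 24 h chemical treatment. Human umbilical vein primary cells served as the system, with DMSO defining baseline activity for bidirectional fitting.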

Test [19] deals with human Vitamin D Receptor (VDR), VDR (gene 7421) (UniProt P11473). Briefly: ATG_VDR_TRANS: Attagene TRANS-FACTORIAL HepG2 Assay for human Vitamin D Receptor (VDR) (AID 2283022; active means hit-call score of the fitted dose curve at least 0.9, where 1 is the maximum). In short, it runs like this:
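Steps: transfect HepG2 with GAL4-UAS-driven reporter constructs; dose compounds 24 h; isolate RNA, reverse-transcribe, PCR-amplify with 6-FAM-labelled primer extension and HpaI digestion; quantify fragments by capillary electrophoresis relative to DMSO.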

Read-out in test [20]: Urokinase-type plasminogen activator receptor (uPAR), PLAUR (gene 5329)
The test can be described thus: BSK_4H_uPAR: BioMAP Diversity Plus: 4H Assay for Urokinase-type plasminogen activator receptor (uPAR) Biomarker Activity (AID 2283030). As to conditions: primary human endothelial cells (HUVEC); actives raise or lower the signal. The method in brief:
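Cell-surface uPAR ELISA signal, measured 24 h after dosing human umbilical vein endothelial cells, was analyzed with bidirectional fitting relative to DMSO. Parallel SRB staining of total protein tracked overt cytotoxicity.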

Inconclusive results are not listed. The source holds several records for some structures; these can differ, active in one and inactive in another. Active and inactive are the calls of the source. How the source made its calls, unless noted: active means hit-call score of the fitted dose curve at least 0.9, where 1 is the maximum; inactive means score below 0.9.

Here are results for ten molecules from PubChem BioAssay (EPA / NIEHS).

In general, AC50 refers to the concentration giving half of the maximal activity seen.

human Vitamin D Receptor (VDR), VDR (gene 7421), sequence (P11473 whole entry, looked up, the tested form may be a part): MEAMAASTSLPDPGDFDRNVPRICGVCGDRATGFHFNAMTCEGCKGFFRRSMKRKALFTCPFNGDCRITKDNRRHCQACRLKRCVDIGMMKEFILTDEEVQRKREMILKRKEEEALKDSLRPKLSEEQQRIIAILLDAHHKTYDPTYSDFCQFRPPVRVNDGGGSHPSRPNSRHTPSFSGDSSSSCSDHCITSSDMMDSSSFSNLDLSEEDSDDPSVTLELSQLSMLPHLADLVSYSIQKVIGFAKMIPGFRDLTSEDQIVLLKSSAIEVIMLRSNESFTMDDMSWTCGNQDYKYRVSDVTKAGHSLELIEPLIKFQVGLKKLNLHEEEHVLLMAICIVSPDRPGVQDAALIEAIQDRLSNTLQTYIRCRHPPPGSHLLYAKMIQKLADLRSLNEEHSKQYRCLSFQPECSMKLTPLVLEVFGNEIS
human RAR-related Orphan Receptor gamma (RORg), RORC (gene 6097), sequence (P51449 whole entry, looked up, the tested form may be a part): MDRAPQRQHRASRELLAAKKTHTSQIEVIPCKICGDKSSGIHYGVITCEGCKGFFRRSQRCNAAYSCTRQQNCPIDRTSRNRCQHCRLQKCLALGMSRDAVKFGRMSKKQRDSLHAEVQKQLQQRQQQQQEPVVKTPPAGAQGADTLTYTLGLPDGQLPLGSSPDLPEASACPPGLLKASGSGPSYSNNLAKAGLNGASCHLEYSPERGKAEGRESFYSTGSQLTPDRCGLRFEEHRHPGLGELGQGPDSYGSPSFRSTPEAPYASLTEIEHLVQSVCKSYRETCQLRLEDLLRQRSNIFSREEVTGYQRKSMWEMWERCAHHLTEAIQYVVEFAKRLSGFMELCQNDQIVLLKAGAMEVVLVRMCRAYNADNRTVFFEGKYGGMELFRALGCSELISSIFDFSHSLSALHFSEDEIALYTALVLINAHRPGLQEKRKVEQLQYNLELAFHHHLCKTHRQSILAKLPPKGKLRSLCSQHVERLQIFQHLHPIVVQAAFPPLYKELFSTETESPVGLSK
Retinoic acid receptor RXR-alpha (Homo sapiens), sequence (P19793 whole entry, looked up, the tested form may be a part): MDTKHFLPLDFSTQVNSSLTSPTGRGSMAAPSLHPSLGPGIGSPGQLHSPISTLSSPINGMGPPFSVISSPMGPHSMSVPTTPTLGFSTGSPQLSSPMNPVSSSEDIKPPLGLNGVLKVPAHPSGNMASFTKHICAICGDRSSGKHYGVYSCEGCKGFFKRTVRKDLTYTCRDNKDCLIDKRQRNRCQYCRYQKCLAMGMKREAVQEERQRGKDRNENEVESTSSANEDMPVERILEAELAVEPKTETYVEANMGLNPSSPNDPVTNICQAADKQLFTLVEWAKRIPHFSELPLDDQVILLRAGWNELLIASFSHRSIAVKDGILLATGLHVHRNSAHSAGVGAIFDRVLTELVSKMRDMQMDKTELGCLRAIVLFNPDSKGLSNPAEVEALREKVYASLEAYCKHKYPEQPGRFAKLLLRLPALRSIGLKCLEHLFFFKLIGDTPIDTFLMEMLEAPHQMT
E-selectin (Homo sapiens), sequence (P16581 whole entry, looked up): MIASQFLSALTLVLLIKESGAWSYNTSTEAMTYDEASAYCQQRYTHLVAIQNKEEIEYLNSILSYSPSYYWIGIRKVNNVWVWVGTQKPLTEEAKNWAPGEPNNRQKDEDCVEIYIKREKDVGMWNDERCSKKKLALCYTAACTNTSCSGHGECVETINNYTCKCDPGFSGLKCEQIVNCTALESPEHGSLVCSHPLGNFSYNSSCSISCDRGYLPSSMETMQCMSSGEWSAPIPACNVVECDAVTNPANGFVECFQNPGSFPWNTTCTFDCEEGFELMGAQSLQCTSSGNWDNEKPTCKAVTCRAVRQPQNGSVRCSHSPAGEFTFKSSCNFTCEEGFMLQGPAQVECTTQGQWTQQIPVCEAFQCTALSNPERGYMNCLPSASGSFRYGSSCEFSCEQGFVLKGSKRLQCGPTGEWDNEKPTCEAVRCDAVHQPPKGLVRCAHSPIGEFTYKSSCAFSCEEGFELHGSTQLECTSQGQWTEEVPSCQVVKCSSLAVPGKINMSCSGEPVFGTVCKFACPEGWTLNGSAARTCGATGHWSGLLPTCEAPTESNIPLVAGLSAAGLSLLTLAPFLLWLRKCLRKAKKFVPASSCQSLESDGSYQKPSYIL

With `COP(=O)(O)OC`, the outcome in test [1], in test [2], in test [3], in test [4], in test [5] and in test [6] was inactive. The result in test [7], in test [8], in [9], in [10], in test [11] and in [12] was inactive. The result in [13], in test [14] and in [15] was inactive.

For the molecule `CCOP(=S)(OCC)SCS(=O)(=O)CC`, the molecule was classed as inactive in test [16], in test [17], in test [2], in [18], in test [3] and in test [4]. The result in test [5], in test [6], in test [7], in test [8], in test [19] and in [9] was inactive. In addition, the outcome in test [10], in test [12], in test [13], in test [14], in test [15] and in test [20] was inactive.

Take `Oc1ccc(I)cc1`: the result in [16], in test [2] and in test [19] was inactive.

On to `Cn1[nH]nnc1=S`, for which the molecule was called inactive in test [16].

`C/C(=N\NC(=O)Nc1cc(F)cc(F)c1)c1ncccc1C(=O)O`: the molecule was called inactive in test [16], in test [17], in test [2] and in [19].

For `O=P1(N(CCCl)CCCl)NCCCO1` (stereo not drawn), the result in test [1], in test [18], in test [3], in test [4], in test [5] and in test [6] was inactive. Moreover, the result in test [7], in test [8], in test [19], in test [9], in test [10] and in test [12] was inactive. For the same molecule, the result in test [13], in [14] and in test [15] was inactive.

Take `c1ccc(OP(Oc2ccccc2)Oc2ccccc2)cc1`: the result in test [1], in [3], in [4], in [5], in [6] and in test [7] was inactive. Besides, the result in [8], in test [9], in [10], in test [11], in [12] and in test [13] was inactive. The outcome in [14] and in [15] was inactive.

As for `OCC(F)(F)OC(F)(F)C(F)(F)OC(F)(F)C(F)(F)OC(F)(F)CO`, the result in test [16], in test [2], in test [3], in [4], in test [5] and in test [6] was inactive. In addition, the outcome in test [7], in [8], in test [19], in [9], in test [10] and in test [12] was inactive. Besides, the outcome in test [13], in test [14] and in test [15] was inactive. Further, the AC50 in test [17] is 17.4 µM (active); in test [5], 16.2 µM (active); in test [9] it was 30 µM (active); in [10] it was 39.8 µM (active); in [13] it was 30 µM (active).

As for `N#Cc1c(-c2ccc(Cl)cc2)[nH]c(C(F)(F)F)c1Br`, the call in test [16], in test [17], in test [2], in test [8], in test [19] and in test [10] was inactive. The result in [14] was inactive. In addition, the AC50 in test [3] was 7.11 µM (active); in [4], 0.169 µM (active); in [5], 0.14 µM (active); in [6] it was 0.324 µM (active); in test [7], 0.0221 µM (active); in [9], 1.61 µM (active). Further, the AC50 in test [11] was 7.8 µM (active); in [12], 0.117 µM (active); in [13], 0.0374 µM (active); in test [15] it was 5.07 µM (active).

Regarding `CCCCC(CC)COP(=O)(Oc1ccccc1)Oc1ccccc1` (stereo not drawn), the outcome in test [16], in test [17], in [8], in test [19] and in test [14] was inactive. The AC50 in test [3] is 8.12 µM (active); in [4] it was 10.6 µM (active); in test [5], 7.85 µM (active); in test [6], 9.37 µM (active); in test [7] it was 6.65 µM (active); in [9] it was 9.7 µM (active). Besides, the AC50 in test [10] is 1.91 µM (active); in test [12], 12.3 µM (active); in [13], 20 µM (active); in test [15], 3.97 µM (active); in test [20], 20 µM (active).
